# Source: the OligoGym collection
# What was measured:
# Experiment in all cases: pooled miR-30 sensor sort-seq; sequence = guide strand
# Conditions in all cases: shRNA
# TRAPPC2L = biological target: TRAPPC2L
# TRAPPC2 = biological target: TRAPPC2
# TPRX1 = biological target: TPRX1
# TPPP3 = biological target: TPPP3
# TRAFD1 = biological target: TRAFD1
# TRIM38 = biological target: TRIM38
# TRMT1 = biological target: TRMT1
# TSC1 = biological target: TSC1
# TSPAN3 = biological target: TSPAN3
# TSPAN8 = biological target: TSPAN8
# TSEN34 = biological target: TSEN34
# TSPYL2 = biological target: TSPYL2
# Note: reference of the scale not given here.
sequence,measurement,setting,value
TGTGTAGGAGTTGTGTAGCTTC,sensor-assay potency score (higher = more potent),TRAPPC2L,0.492
TTGTCTTATGTCATGAAGCATA,sensor-assay potency score (higher = more potent),TRAPPC2,-1.65
TGAAGTGAGGGAATAACTGGGT,sensor-assay potency score (higher = more potent),TPRX1,0.243
TTGGAGCTGGGACTGAGCCTGA,sensor-assay potency score (higher = more potent),TPRX1,-0.894
TTCATTCACAGAGCCACCCTCC,sensor-assay potency score (higher = more potent),TPRX1,-0.83
TCGGGCTTGGGATCTGAGCTGG,sensor-assay potency score (higher = more potent),TPRX1,-0.605
TTTAGTGACGCCCACATTGGCT,sensor-assay potency score (higher = more potent),TPPP3,-0.692
TTGCAGTTGTCACACAGTCGAG,sensor-assay potency score (higher = more potent),TRAFD1,-1.47
TAGAGTCATCCCCTTCTTGGTA,sensor-assay potency score (higher = more potent),TPRX1,-0.907
TTGCCCATAGAGTCATCCCCTT,sensor-assay potency score (higher = more potent),TPRX1,-0.764
TGGTGGAGGCTGCAGATCGTGG,sensor-assay potency score (higher = more potent),TPRX1,-1.98
TAGTTGAGAGAACATGCACAGC,sensor-assay potency score (higher = more potent),TRAPPC2L,-1.15
TTTGCCTTTGCAGTTCTGCTGC,sensor-assay potency score (higher = more potent),TRAFD1,0.136
TTTCATTCACAGAGCCACCCTC,sensor-assay potency score (higher = more potent),TPRX1,-0.302
TTATTCTGAATTGAAACCTGGG,sensor-assay potency score (higher = more potent),TRAFD1,0.55
TTTATGTCACTGAGAGACCTGG,sensor-assay potency score (higher = more potent),TRAFD1,-0.674
TTGCACTCTCTTCACCACCCTC,sensor-assay potency score (higher = more potent),TRAFD1,-0.942
TTGGTTGGTAGTTCTATTGTGG,sensor-assay potency score (higher = more potent),TRAFD1,-0.193
TGCAGTTGTCACACAGTCGAGT,sensor-assay potency score (higher = more potent),TRAFD1,-0.879
TTCAGCTCGTTCTCCGTAGGGG,sensor-assay potency score (higher = more potent),TRAPPC2L,0.103
TAACTGGTTACTTGCAGCCTGT,sensor-assay potency score (higher = more potent),TRAFD1,-0.902
TTCTTCAAACAGATTATTCTGA,sensor-assay potency score (higher = more potent),TRAFD1,0.585
TCTGTCTTCAAGTTGCTTCAGT,sensor-assay potency score (higher = more potent),TRIM38,0.253
TATAAAAGGATACAACTCCGGC,sensor-assay potency score (higher = more potent),TRIM38,-0.57
TCGTTTGCAACCACAGATCTGA,sensor-assay potency score (higher = more potent),TRMT1,-0.44
TTTGCGTGTCCTTCTCTCCTGG,sensor-assay potency score (higher = more potent),TRMT1,0.33
TAGCTGTCCAACACTGTCCGGG,sensor-assay potency score (higher = more potent),TSC1,-0.0259
TTCTGTGACAAAAACCAAGAGC,sensor-assay potency score (higher = more potent),TSPAN3,-0.255
TATGTCTAGAAGATATCTGTGG,sensor-assay potency score (higher = more potent),TSPAN8,-0.374
TTTCTGCTTCTTAGCAGCCTGG,sensor-assay potency score (higher = more potent),TSEN34,-1.47
TTAGATTTGAAAACAGCTCCTA,sensor-assay potency score (higher = more potent),TSPAN8,0.475
AACCACTACAACAACTTCTGTG,sensor-assay potency score (higher = more potent),TSPAN3,0.151
TTGTGGTCAGGATTCTCGCTGT,sensor-assay potency score (higher = more potent),TSPYL2,-0.451
TTGTTTTCCATTATAGCTTTGG,sensor-assay potency score (higher = more potent),TSPAN8,-0.474
TAGGTCTTATACACTTTCTGAA,sensor-assay potency score (higher = more potent),TSPAN3,-0.69
TTGCTCTGTAAACATATCCCAA,sensor-assay potency score (higher = more potent),TSPAN3,-1.02
